# Reference: PubChem BioAssay AID602400 (Sanford-Burnham Center for Chemical Genomics, 2012)
# Active and inactive are the calls of the source. The rule behind the calls is not given here.
# Experiment: off-target activity on Bfl-1 – biochemical, set 4, counter-screen for UBC13 polyubiquitination inhibitor project, SAR follow-up (AID 602400)
# Conditions: Bfl-1 counterscreen for UBC13 inhibitors
row,SMILES,IC50
1,O=C(NCc1cccc(Cl)c1)C1CCCN(c2ncnc3c2nc2n3CCCC2)C1 (stereo not drawn),> 100 µM (inactive)
2,O=C(NCC1CCN(Cc2cccc(Cl)c2)CC1)C1CCCN(c2ncnc3c2nc2n3CCCCC2)C1 (stereo not drawn),> 100 µM (inactive)
3,O=C(C1CCN(c2ncnc3c2nc2n3CCCCC2)CC1)N1CCOCC1,> 100 µM (inactive)
4,Cc1ccc(NC(=O)C2CCN(c3ncnc4c3nc3n4CCCCC3)CC2)cc1C,> 100 µM (inactive)
5,Cc1cccc(NC(=O)C2CCN(c3ncnc4c3nc3n4CCCCC3)CC2)c1,> 100 µM (inactive)
6,Cc1ccc(NC(=O)C2CCN(c3ncnc4c3nc3n4CCCC3)CC2)cc1C,20.8 µM (active)
7,O=C(C1CCN(c2ncnc3c2nc2n3CCCCC2)CC1)N1CCN(Cc2ccccc2)CC1,> 100 µM (inactive)
8,Cc1ccc(NC(=O)C2CCCN(c3ncnc4c3nc3n4CCCCC3)C2)cc1Br (stereo not drawn),> 100 µM (inactive)
9,Cc1ccc(NC(=O)C2CCCN(c3ncnc4c3nc3n4CCCC3)C2)cc1F (stereo not drawn),> 100 µM (inactive)
10,Cc1ccc(NC(=O)C2CCN(c3ncnc4c3nc3n4CCCCC3)CC2)cc1Cl,> 100 µM (inactive)
11,O=C(NCCCN1CCCCC1)C1CCN(c2ncnc3c2nc2n3CCCCC2)CC1,> 100 µM (inactive)
12,Cc1cc(C)cc(NC(=O)C2CCCN(c3ncnc4c3nc3n4CCCCC3)C2)c1 (stereo not drawn),> 100 µM (inactive)
13,COc1cc(OC)c(NC(=O)C2CCN(c3ncnc4c3nc3n4CCCCC3)CC2)cc1Cl,> 100 µM (inactive)
14,Cc1cccc(NC(=O)C2CCCN(c3ncnc4c3nc3n4CCCC3)C2)c1 (stereo not drawn),> 100 µM (inactive)
15,Cc1ccc(NC(=O)C2CCCN(c3ncnc4c3nc3n4CCCCC3)C2)cc1F (stereo not drawn),> 100 µM (inactive)
16,Cc1ccc(NC(=O)C2CCN(c3ncnc4c3nc3n4CCCCC3)CC2)cc1F,> 100 µM (inactive)
17,O=C(NCc1cccc(Cl)c1)C1CCN(c2ncnc3c2nc2n3CCCCC2)CC1,> 100 µM (inactive)
18,O=C(NCc1ccc(Cl)c(Cl)c1)C1CCN(c2ncnc3c2nc2n3CCCC2)CC1,> 100 µM (inactive)
19,O=C(C1CCN(c2ncnc3c2nc2n3CCCCC2)CC1)N1CCN(c2ccccn2)CC1,> 100 µM (inactive)

row,SMILES,IC50
1,O=C(NCc1cccc(Cl)c1)C1CCCN(c2ncnc3c2nc2n3CCCCC2)C1 (stereo not drawn),> 100 µM (inactive)
2,O=C(C1CCN(c2ncnc3c2nc2n3CCCCC2)CC1)N1CCC(Cc2ccccc2)CC1,> 100 µM (inactive)
3,O=C(Nc1cccc(Cl)c1)C1CCN(c2ncnc3c2nc2n3CCCCC2)CC1,> 100 µM (inactive)
4,O=C(NCC1CCN(Cc2cccc(Cl)c2)CC1)[C@H]1CCCN(c2ncnc3c2nc2n3CCCC2)C1,> 100 µM (inactive)
5,Cc1cccc(NC(=O)C2CCN(c3ncnc4c3nc3n4CCCC3)CC2)c1,23 µM (active)
6,O=C(NCC1CCN(Cc2ccc(Cl)c(Cl)c2)CC1)C1CCCN(c2ncnc3c2nc2n3CCCCC2)C1 (stereo not drawn),> 100 µM (inactive)
7,O=C(NCC1CCN(Cc2cccc(Cl)c2)CC1)[C@H]1CCCN(c2ncnc3c2nc2n3CCCCC2)C1,> 100 µM (inactive)
8,COc1ccc(NC(=O)C2CCN(c3ncnc4c3nc3n4CCCCC3)CC2)cc1Cl,> 100 µM (inactive)
9,O=C(C1CCN(c2ncnc3c2nc2n3CCCCC2)CC1)N1CCN(c2ccccc2)CC1,> 100 µM (inactive)
10,CC1CCCC(C)N1CCCNC(=O)C1CCCN(c2ncnc3c2nc2n3CCCCC2)C1 (stereo not drawn),> 100 µM (inactive)
11,O=C(NCC1CCN(Cc2ccc(Cl)cc2)CC1)C1CCCN(c2ncnc3c2nc2n3CCCCC2)C1 (stereo not drawn),> 100 µM (inactive)
12,O=C(NCC1CCN(Cc2ccc(F)cc2)CC1)C1CCCN(c2ncnc3c2nc2n3CCCCC2)C1 (stereo not drawn),> 100 µM (inactive)
13,O=C(NCc1ccc(Cl)c(Cl)c1)C1CCCN(c2ncnc3c2nc2n3CCCCC2)C1 (stereo not drawn),> 100 µM (inactive)
14,Cc1ccc(C)c(CN2CCC(CNC(=O)C3CCCN(c4ncnc5c4nc4n5CCCCC4)C3)CC2)c1 (stereo not drawn),> 100 µM (inactive)
15,Cc1ccc(NC(=O)C2CCN(c3ncnc4c3nc3n4CCCCC3)CC2)cc1Br,> 100 µM (inactive)
16,Cc1cccc(NC(=O)C2CCCN(c3ncnc4c3nc3n4CCCCC3)C2)c1 (stereo not drawn),> 100 µM (inactive)
17,O=C(NCCCN1CCN(c2ccccc2)CC1)C1CCCN(c2ncnc3c2nc2n3CCCCC2)C1 (stereo not drawn),> 100 µM (inactive)
18,O=C(NCc1cccc(Cl)c1)C1CCN(c2ncnc3c2nc2n3CCCC2)CC1,> 100 µM (inactive)
19,O=C(NCC1CCN(Cc2cccc(Cl)c2)CC1)C1CCCN(c2ncnc3c2nc2n3CCCC2)C1 (stereo not drawn),> 100 µM (inactive)
